The source of these data is PubChem BioAssay (EPA / NIEHS).

Results filed as inconclusive are left out. Activity calls are given as the source filed them. The calls were made as follows, unless noted: active = hit-call score of the fitted dose curve at least 0.9, where 1 is the maximum; inconclusive = response in the unintended direction; inactive = score below 0.9.

Assay [1] can be described thus: ATG_TAL_CIS: Attagene CIS-FACTORIAL HepG2 Assay for human TAL Basal Promoter (AID 2282966; active = hit-call score of the fitted dose curve at least 0.9, where 1 is the maximum; inactive = score below 0.9;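 also: background control endpoint measuring basal TAL promoter reporter mRNA not a specific factor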). The note with it: HepG2 Attagene cis-factorial TAL promoter reporter; actives raise or lower the signal. The procedure, abridged: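 Basal-promoter background-control endpoint from a multiplexed HepG2 reporter panel. Cells were exposed 24 h, then reporter mRNA was read by RT-PCR/CE fluorescence and fitted in both directions relative to DMSO.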

Assay [2] in a line: ATG_TGFb_CIS: Attagene CIS-FACTORIAL HepG2 Assay for human Transforming Growth Factor (TGF) (AID 2282967; active = hit-call score of the fitted dose curve at least 0.9, where 1 is the maximum; inactive = score below 0.9). As to conditions: HepG2 Attagene CIS TGFb reporter, mRNA transcription; actives raise or lower the signal. The gist of the method: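 Transient MRTU transfection of HepG2 (FuGene 6). Dose 24 h. TriZol RNA, oligo(dT) RT, PCR, 6-FAM primer extension, HpaI cut, CE. Bidirectional fit, DMSO = baseline.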

A short description of assay [3]: ATG_VDRE_CIS: Attagene CIS-FACTORIAL HepG2 Assay for human Vitamin D Receptor Element (VDRE) (AID 2282968; active = hit-call score of the fitted dose curve at least 0.9, where 1 is the maximum; inactive = score below 0.9). The note with it: HepG2 VDRE cis-reporter transcription, actives raise or lower the signal. The procedure, abridged: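 Compounds were applied for 24 h to HepG2 cells transfected with promoter-regulated reporter units. Total RNA was reverse-transcribed, and reporter amplicons were fluorescently labelled and sized by capillary electrophoresis.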

Assay [4] deals with X-box-binding protein 1 (Homo sapiens) (UniProt P17861). The experiment in a line: ATG_Xbp1_CIS: Attagene CIS-FACTORIAL HepG2 Assay for human X-box Binding Protein 1 (XBP1) (AID 2282972; active = hit-call score of the fitted dose curve at least 0.9, where 1 is the maximum; inactive = score below 0.9). The note with it: HepG2 XBP1 cis-element reporter, Attagene multiplex; actives raise or lower the signal. The procedure, abridged:
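Multiplexed cis-reporter readout in transfected HepG2 liver cells. Exposure lasted 24 hours. Activity in either direction was fitted against DMSO as negative control and baseline.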

Assay [5] is described as follows: ATG_GAL4_TRANS: Attagene TRANS-FACTORIAL HepG2 Assay for GAL4 (Internal Marker) (AID 2282976). As to conditions: HepG2 Attagene TRANS GAL4 internal marker reporter. The procedure, abridged:
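Background-control readout: GAL4-UAS reporter transcript in transiently transfected HepG2 cells after 24 h compound exposure. Measured by RT-PCR, 6-FAM primer extension, HpaI digest and capillary electrophoresis; gain-of-signal fit versus DMSO.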

For assay [6], the target named is Oxysterols receptor LXR-beta (Homo sapiens) (UniProt P55055). The experiment in a line: ATG_LXRb_TRANS: Attagene TRANS-FACTORIAL HepG2 Assay for human Liver X Receptor beta (LXRb) (AID 2282981). As to conditions: HepG2 Attagene TRANS GAL4-LXRb reporter, mRNA. The procedure, abridged:
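Multiplexed reporter assay, HepG2, 24 h dosing. Fluorescence of labelled RT-PCR products after capillary electrophoresis gives transcript level; positive fitting direction relative to DMSO.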

Assay [7] can be described thus: ATG_M_06_TRANS: Attagene TRANS-FACTORIAL HepG2 Assay for M06 Transcription Factor (Internal Marker) (AID 2282983). As to conditions: HepG2 Attagene TRANS M06 internal marker reporter. The procedure, abridged: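 mRNA levels of a reporter transcript, quantified as FAM fluorescence on capillary electrophoresis, served as readout. HepG2 cells expressing exogenous GAL4-chimera reporter constructs were exposed for 24 h. Gain of signal over DMSO was evaluated.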

Assay [8] can be described thus: ATG_M_32_TRANS: Attagene TRANS-FACTORIAL HepG2 Assay for M32 Transcription Factor (Internal Marker) (AID 2282984). As to conditions: HepG2 Attagene TRANS M32 internal marker reporter. The procedure, abridged:
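Internal-marker readout from a multiplexed transcription reporter panel. HepG2 cells were transfected with GAL4-UAS reporter units, treated 24 hours, and reporter transcript levels determined by fluorescence after RT-PCR and capillary separation.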

For assay [9], the target named is Transcriptional activator Myb (Homo sapiens) (UniProt P10242). The experiment in a line: ATG_Myb_CIS: Attagene CIS-FACTORIAL HepG2 Assay for human Myeloblastosis (Myb) Proto-Oncogene Transcription Factor (AID 2282986; active = hit-call score of the fitted dose curve at least 0.9, where 1 is the maximum; inactive = score below 0.9). The note with it: HepG2 Attagene CIS-FACTORIAL Myb reporter transcription; actives raise or lower the signal. The procedure, abridged: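 Endogenous transcription factor activity at a Myb-responsive cis element is reported in human liver HepG2 cells after 24 h chemical treatment. Reporter mRNA is detected by RT-PCR and capillary electrophoresis fluorescence, with DMSO as baseline.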
Sequence of Transcriptional activator Myb (Homo sapiens) (P10242 whole entry, looked up): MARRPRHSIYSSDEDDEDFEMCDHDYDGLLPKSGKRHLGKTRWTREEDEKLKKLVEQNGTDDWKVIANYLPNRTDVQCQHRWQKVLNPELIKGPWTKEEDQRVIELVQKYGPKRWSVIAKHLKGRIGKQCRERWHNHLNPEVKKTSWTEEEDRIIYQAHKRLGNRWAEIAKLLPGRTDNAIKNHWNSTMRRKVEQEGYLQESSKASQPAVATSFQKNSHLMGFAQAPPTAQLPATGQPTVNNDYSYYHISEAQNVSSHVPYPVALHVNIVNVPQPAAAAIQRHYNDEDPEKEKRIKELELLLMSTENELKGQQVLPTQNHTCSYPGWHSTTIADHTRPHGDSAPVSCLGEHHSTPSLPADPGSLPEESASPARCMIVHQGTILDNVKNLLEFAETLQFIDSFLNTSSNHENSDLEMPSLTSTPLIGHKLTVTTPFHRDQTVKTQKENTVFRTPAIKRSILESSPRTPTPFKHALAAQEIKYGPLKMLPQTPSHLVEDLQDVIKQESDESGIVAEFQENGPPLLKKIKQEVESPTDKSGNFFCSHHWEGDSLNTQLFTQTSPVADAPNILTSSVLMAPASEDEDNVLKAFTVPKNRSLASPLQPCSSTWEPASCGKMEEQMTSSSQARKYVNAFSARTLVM

The target of assay [10] is Nuclear respiratory factor 1 (Homo sapiens) (UniProt Q16656). The experiment in a line: ATG_NRF1_CIS: Attagene CIS-FACTORIAL HepG2 Assay for human Nuclear Respiratory Factor 1 (NRF1) Orphan Gene (AID 2282987; active = hit-call score of the fitted dose curve at least 0.9, where 1 is the maximum; inactive = score below 0.9). The note with it: HepG2 NRF1 cis-element reporter, Attagene multiplex; actives raise or lower the signal. The gist of the method: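 Human hepatoma HepG2 cells carrying transfected promoter-regulated reporter units were incubated with test chemicals for 24 h. Reporter transcripts were measured by RT-PCR plus capillary electrophoresis, and endpoints derived by bidirectional fitting with DMSO as baseline.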
Sequence of Nuclear respiratory factor 1 (Homo sapiens) (Q16656 whole entry, looked up): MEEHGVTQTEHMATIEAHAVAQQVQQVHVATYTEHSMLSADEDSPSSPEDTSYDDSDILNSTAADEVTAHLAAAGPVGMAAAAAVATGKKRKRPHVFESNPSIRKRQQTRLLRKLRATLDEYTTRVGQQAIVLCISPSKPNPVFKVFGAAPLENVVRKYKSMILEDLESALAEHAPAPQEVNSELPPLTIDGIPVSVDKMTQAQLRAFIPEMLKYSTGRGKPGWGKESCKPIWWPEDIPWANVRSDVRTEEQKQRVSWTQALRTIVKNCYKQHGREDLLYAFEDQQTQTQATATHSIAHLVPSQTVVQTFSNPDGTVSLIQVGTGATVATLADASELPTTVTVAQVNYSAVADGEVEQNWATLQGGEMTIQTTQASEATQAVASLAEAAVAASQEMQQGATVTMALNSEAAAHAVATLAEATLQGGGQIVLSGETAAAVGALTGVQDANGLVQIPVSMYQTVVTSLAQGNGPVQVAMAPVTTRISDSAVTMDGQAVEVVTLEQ

Assay [11] has as its target Nuclear receptor subfamily 1 group I member 3 (Homo sapiens) (UniProt Q14994). Description: ATG_CAR_TRANS: Attagene TRANS-FACTORIAL HepG2 Assay for human Constitutive Androstane Receptor (CAR) (AID 2282969).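 Also: activators raise reporter mRNA above DMSO so AC50 marks induction.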 The note with it: HepG2 Attagene TRANS-FACTORIAL CAR reporter. The gist of the method:
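Transiently transfected HepG2, multiplex TRANS reporters (CAR-Gal4 chimera driving GAL4-UAS reporter). 24 h dosing. Readout: reporter transcript by RT-PCR + capillary electrophoresis, fluorescence intensity; positive direction vs DMSO.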

The target of assay [12] is Estrogen receptor (Homo sapiens) (UniProt P03372). Description: ATG_ERa_TRANS: Attagene TRANS-FACTORIAL HepG2 Assay for human Estrogen Receptor alpha (ERa) (AID 2282970). The note with it: HepG2 Attagene TRANS ERa GAL4 reporter, mRNA. The procedure, abridged: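 Gal4-fusion ERa transactivation, measured as reporter transcript level in transiently transfected HepG2 cells. Exposure 24 h; RT-PCR plus capillary electrophoresis with fluorescence detection.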
Sequence of Estrogen receptor (Homo sapiens) (P03372 whole entry, looked up, the tested form may be a part): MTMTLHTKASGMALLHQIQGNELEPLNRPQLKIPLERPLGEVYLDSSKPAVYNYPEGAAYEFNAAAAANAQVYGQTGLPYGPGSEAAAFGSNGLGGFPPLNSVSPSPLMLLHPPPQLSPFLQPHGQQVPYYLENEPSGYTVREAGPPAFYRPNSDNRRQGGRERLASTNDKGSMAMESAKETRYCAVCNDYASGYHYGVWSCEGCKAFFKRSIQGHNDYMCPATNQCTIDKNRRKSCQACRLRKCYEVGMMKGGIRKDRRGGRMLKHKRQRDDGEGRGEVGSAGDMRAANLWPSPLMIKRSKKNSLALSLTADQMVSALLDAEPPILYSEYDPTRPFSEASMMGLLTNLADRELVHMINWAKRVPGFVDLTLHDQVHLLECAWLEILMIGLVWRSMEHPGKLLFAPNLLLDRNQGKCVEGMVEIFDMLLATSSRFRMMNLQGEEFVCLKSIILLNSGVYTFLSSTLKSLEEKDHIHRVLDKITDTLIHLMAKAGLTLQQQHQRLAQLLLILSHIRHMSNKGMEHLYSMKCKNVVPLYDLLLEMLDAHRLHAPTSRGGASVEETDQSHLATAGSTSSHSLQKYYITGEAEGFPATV

Assay [13] addresses Nuclear receptor subfamily 4 group A member 2 (Homo sapiens) (UniProt P43354). The experiment in a line: ATG_NURR1_TRANS: Attagene TRANS-FACTORIAL HepG2 Assay for human Nuclear Receptor Related Protein 1 (NURR1) (AID 2282985). The note with it: HepG2 Attagene TRANS reporter, mRNA readout. The procedure, abridged: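 Endpoint: reporter mRNA increase relative to DMSO. HepG2 cells transfected with reporter units, treated 24 h; RNA processed by RT-PCR, labelling, HpaI digestion and capillary electrophoresis.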

Assay [14] deals with Steroid hormone receptor ERR1 (Homo sapiens) (UniProt P11474). The experiment in a line: ATG_ERRa_TRANS: Attagene TRANS-FACTORIAL HepG2 Assay for human Estrogen-Related Receptor alpha (ERRa) (AID 2282971). The note with it: HepG2 Attagene TRANS reporter, ERRa transactivation. The procedure, abridged: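 HepG2 cells transiently transfected with GAL4-UAS reporter units and chimeric NR-Gal4 constructs; after 24 hour compound incubation, reporter mRNA quantified by RT-PCR, fluorescent labelling and capillary electrophoresis, gain of signal versus DMSO.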

A short description of assay [15]: ATG_M_19_TRANS: Attagene TRANS-FACTORIAL HepG2 Assay for M19 Transcription Factor (Internal Marker) (AID 2282974). The note with it: HepG2 Attagene TRANS-FACTORIAL M19 internal marker reporter. The gist of the method:
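After transfection of HepG2 with GAL4-UAS-driven reporter constructs, cells are dosed for 24 h. Total RNA is reverse-transcribed, reporter sequences PCR-amplified and labelled, then HpaI-digested and sized by capillary electrophoresis.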

Assay [16] has as its target Estrogen-related receptor gamma (Homo sapiens) (UniProt P62508). Description: ATG_ERRg_TRANS: Attagene TRANS-FACTORIAL HepG2 Assay for human Estrogen-Related Receptor gamma (ERRg) (AID 2282977).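 Also: hits increase reporter signal over DMSO so potencies reflect activators.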 The note with it: HepG2 Attagene TRANS reporter, ERRg transactivation. The gist of the method:
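Exogenous NR-Gal4 chimera activity measured as reporter transcript induction after 24 h in transiently transfected HepG2 cells. RNA reverse-transcribed, PCR-amplified, 6-FAM-labelled and resolved by capillary electrophoresis; increase over DMSO baseline.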

Assay [17] addresses Bile acid receptor (Homo sapiens) (UniProt Q96RI1). Description: ATG_FXR_TRANS: Attagene TRANS-FACTORIAL HepG2 Assay for Farnesoid X Receptor (FXR) (AID 2282979).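 Also: hits raise reporter mRNA above DMSO so AC50 marks FXR activation.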 As to conditions: HepG2 Attagene TRANS FXR-GAL4 reporter transcription. The procedure, abridged:
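HepG2 cells were transiently transfected with GAL4-UAS reporters driven by chimeric NR-Gal4 proteins and dosed for 24 h. Reporter mRNA was quantified by RT-PCR, fluorescent labelling, HpaI digestion and capillary electrophoresis, with gain of signal scored versus DMSO.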

Assay [18] has as its target Oxysterols receptor LXR-alpha (Homo sapiens) (UniProt Q13133). Description: ATG_LXRa_TRANS: Attagene TRANS-FACTORIAL HepG2 Assay for human Liver X Receptor alpha (LXRa) (AID 2282980). The note with it: HepG2 Attagene TRANS reporter, LXRa transactivation. The gist of the method:
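HepG2 cells transiently transfected with GAL4-UAS reporter units for chimeric NR-Gal4 proteins, exposed to chemicals for 24 h. Reporter mRNA quantified by RT-PCR and capillary electrophoresis; gain of signal fitted relative to DMSO.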

In assay [19] the target is Hepatocyte nuclear factor 4-alpha (Homo sapiens) (UniProt P41235). The experiment in a line: ATG_HNF4a_TRANS: Attagene TRANS-FACTORIAL HepG2 Assay for human Hepatocyte Nuclear Factor 4 alpha (HNF4a) (AID 2282982). The note with it: HepG2 HNF4a transactivation reporter, mRNA readout. The gist of the method:
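Endpoint reflects transcriptional activation of a GAL4-UAS reporter by an HNF4a-GAL4 chimera in transfected HepG2 cells, 24 h post-dosing. Fluorescence from RT-PCR products separated by capillary electrophoresis; DMSO baseline.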

Assay [20] has as its target Glucocorticoid receptor (Homo sapiens) (UniProt P04150). Description: ATG_GR_TRANS: Attagene TRANS-FACTORIAL HepG2 Assay for human Glucocorticoid Receptor (GR) (AID 2282978).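 Also: activators score as hits since higher reporter transcript over DMSO is fitted.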 As to conditions: HepG2 Attagene TRANS GR reporter, mRNA transcription. The gist of the method: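 Multiplexed TRANS reporter system, HepG2; 24 h exposure; RNA → oligo(dT) RT → reporter-specific PCR → 6-FAM primer extension → HpaI cut → CE fluorescence. Gain-of-signal vs DMSO.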

Sequence of Oxysterols receptor LXR-beta (Homo sapiens) (P55055 whole entry, looked up, the tested form may be a part): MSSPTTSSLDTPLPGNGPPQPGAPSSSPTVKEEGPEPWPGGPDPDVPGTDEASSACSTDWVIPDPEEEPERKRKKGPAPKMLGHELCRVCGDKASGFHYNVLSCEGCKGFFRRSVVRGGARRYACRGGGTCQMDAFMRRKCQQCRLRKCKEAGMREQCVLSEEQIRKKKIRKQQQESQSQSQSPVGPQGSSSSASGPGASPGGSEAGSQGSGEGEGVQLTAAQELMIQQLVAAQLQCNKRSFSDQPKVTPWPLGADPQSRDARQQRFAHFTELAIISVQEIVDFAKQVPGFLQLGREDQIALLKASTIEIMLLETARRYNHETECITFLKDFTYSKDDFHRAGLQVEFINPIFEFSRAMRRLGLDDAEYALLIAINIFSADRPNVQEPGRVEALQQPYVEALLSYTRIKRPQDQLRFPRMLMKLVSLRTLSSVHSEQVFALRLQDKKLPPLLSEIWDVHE
Sequence of Hepatocyte nuclear factor 4-alpha (Homo sapiens) (P41235 whole entry, looked up, the tested form may be a part): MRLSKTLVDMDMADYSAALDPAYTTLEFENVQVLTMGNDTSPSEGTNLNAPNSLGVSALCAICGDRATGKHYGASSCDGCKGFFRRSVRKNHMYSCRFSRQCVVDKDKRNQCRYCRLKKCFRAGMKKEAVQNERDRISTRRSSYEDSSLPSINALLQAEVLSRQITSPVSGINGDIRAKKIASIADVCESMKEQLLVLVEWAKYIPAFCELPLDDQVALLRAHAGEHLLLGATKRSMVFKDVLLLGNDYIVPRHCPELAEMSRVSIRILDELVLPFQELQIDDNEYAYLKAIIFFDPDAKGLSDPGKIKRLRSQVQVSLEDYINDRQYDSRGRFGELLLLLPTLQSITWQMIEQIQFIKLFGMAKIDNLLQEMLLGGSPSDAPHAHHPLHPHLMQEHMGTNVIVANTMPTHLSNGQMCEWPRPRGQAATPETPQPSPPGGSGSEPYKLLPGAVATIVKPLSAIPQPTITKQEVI
Sequence of Nuclear receptor subfamily 1 group I member 3 (Homo sapiens) (Q14994 whole entry, looked up, the tested form may be a part): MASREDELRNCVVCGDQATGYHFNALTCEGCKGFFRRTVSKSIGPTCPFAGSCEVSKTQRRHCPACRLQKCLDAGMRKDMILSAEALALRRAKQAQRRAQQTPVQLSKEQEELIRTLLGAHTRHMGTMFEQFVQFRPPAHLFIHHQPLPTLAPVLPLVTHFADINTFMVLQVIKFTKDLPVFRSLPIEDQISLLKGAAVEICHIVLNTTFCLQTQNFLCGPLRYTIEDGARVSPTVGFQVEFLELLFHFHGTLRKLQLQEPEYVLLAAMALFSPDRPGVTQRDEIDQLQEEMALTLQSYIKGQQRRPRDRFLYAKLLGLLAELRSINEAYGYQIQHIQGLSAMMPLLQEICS
Sequence of Bile acid receptor (Homo sapiens) (Q96RI1 whole entry, looked up, the tested form may be a part): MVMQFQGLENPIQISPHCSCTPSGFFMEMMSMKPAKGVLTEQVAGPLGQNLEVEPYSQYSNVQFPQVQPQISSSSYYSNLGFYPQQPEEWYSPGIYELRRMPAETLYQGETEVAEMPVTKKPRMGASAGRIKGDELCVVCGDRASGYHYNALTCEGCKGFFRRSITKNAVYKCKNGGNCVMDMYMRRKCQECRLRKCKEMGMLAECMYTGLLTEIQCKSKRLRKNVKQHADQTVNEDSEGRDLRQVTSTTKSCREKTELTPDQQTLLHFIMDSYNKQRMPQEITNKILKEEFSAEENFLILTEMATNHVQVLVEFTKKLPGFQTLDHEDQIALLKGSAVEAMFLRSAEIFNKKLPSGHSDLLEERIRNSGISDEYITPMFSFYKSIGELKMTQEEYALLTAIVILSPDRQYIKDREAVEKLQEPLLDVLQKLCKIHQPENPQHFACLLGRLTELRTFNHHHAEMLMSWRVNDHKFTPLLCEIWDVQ
Sequence of X-box-binding protein 1 (Homo sapiens) (P17861 whole entry, looked up): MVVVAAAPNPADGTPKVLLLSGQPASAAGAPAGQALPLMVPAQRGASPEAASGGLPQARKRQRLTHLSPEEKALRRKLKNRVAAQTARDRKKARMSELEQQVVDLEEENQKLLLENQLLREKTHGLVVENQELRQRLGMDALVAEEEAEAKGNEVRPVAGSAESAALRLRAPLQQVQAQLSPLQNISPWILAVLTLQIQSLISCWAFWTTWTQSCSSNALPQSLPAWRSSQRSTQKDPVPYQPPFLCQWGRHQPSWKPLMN
Sequence of Nuclear receptor subfamily 4 group A member 2 (Homo sapiens) (P43354 whole entry, looked up): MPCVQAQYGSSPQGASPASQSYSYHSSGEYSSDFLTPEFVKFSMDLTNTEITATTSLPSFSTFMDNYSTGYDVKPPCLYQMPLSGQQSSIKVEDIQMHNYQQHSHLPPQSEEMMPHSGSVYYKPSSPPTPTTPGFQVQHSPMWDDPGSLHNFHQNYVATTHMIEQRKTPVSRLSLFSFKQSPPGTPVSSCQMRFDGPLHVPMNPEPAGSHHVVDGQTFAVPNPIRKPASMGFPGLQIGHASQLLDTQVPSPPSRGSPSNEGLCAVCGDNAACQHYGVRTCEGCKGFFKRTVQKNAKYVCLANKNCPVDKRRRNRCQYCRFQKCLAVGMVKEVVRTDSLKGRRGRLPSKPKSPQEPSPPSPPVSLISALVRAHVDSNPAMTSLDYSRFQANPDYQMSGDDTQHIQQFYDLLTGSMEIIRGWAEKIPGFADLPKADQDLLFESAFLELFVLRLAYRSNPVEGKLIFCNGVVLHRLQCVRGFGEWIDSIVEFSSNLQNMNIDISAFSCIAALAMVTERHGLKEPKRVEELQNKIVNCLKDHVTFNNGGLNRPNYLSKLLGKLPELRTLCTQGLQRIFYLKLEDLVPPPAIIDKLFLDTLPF
Sequence of Oxysterols receptor LXR-alpha (Homo sapiens) (Q13133 whole entry, looked up, the tested form may be a part): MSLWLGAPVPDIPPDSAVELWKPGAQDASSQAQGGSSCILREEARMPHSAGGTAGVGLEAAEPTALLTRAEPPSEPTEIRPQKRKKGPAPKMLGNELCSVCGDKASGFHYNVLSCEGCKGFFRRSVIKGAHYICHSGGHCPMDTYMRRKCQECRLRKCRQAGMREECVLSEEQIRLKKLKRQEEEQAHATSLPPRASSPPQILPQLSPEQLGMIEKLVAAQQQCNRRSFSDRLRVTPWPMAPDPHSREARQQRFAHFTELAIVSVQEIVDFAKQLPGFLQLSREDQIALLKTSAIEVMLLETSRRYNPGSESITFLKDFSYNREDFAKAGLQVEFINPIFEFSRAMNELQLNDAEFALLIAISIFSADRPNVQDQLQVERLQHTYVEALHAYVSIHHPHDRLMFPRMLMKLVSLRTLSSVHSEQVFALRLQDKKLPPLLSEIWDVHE

`C[Si](C)(CCCN)O[Si](C)(C)CCCN`: the compound was classed as inactive in [1], in assay [2], in assay [3], in assay [4], in [5] and in assay [6]. The call in assay [7], in [8], in assay [9] and in [10] was inactive.

Take `C=C(C)[C@H]1CC=C(C)CC1`: the compound was called inactive in [1], in [2], in assay [11], in [12], in [4] and in [5]. The outcome in [6], in assay [7], in [13], in assay [9] and in assay [10] was inactive.

As to `CCCCCCOC(=O)C(C)CC` (stereo unspecified), the call in assay [1], in assay [2], in [11], in assay [12], in assay [14] and in assay [4] was inactive. In addition, the compound was classed as inactive in [15], in assay [5], in [16], in assay [17], in assay [18] and in assay [19]. Besides, the outcome in [8], in assay [9] and in [10] was inactive.

One may read the AC50 as the concentration giving half of the maximal activity seen. Take `O=C(c1ccc(O)cc1)c1ccc(O)cc1O`: the outcome in assay [1], in [2], in [11], in assay [4], in assay [15] and in assay [5] was inactive. For the same compound, the compound was called inactive in assay [20], in assay [18], in [7], in [8], in [13] and in assay [10]. The AC50 in [12] was 1030 nM (active).

`O=P(O)(O)Oc1ccccc1`: the outcome in [1], in [2], in assay [3], in assay [4], in [20] and in assay [17] was inactive. The outcome in assay [6], in [19], in [7], in assay [9] and in assay [10] was inactive.

As to `CCOC(=O)NNc1nncc2ccccc12`, the outcome in assay [1], in [2], in assay [3], in assay [4], in assay [5] and in [17] was inactive. Further, the compound was called inactive in [19], in [7], in assay [8], in [9] and in [10].

In the case of `COC(F)(F)C(F)(C(F)(F)F)C(F)(F)F`, the result in [1], in assay [2], in assay [3], in assay [5], in assay [17] and in assay [6] was inactive. Besides, the compound was called inactive in [7], in assay [8], in [9] and in [10].
